Experimental findings from PubChem BioAssay AID720650 (Broad Institute, 2013) are described below.

Usually AC50 stands for the midpoint of the concentration-response curve, whichever way the signal moves.

Structures are written as SMILES. Activity calls are given as the source filed them. How the calls were made is not given here. Bounds are passed on as bounds.

This test in a line: Biochemical counterscreen for C difficile toxins, absence of UDPG, inhibitor dose response (AID 720650). Particulars: series mostly up to 19.5 µM; activity change, negative = inhibition: at the top concentration.
On to `Cc1ccc(C(=O)Nc2scc(-c3ccccc3)c2C(=O)O)cc1`, for which the AC50 was 9.56 µM (active).

Take `CCCn1c(N)c(C(=O)COC(=O)c2cccc(S(=O)(=O)N3CCOCC3)c2)c(=O)[nH]c1=O`: the “activity change, negative = inhibition” value is -15.3% (inactive). `O=C(C[C@H]1CC[C@@H]2[C@H](COC[C@@H](O)CN2C(=O)Nc2ccc(Cl)c(Cl)c2)O1)NCc1ccncc1`: the “activity change, negative = inhibition” value was -7.89% (inactive).

As to `CCOC(=O)C1=C(C)Nc2nnnn2C1c1ccc(OC)c(Br)c1` (centres undefined), the AC50 was > 39 µM (inactive). `CNC(C(=O)c1ccccc1)C(OC)c1cccc([N+](=O)[O-])c1` (centres undefined): the “activity change, negative = inhibition” value was -4.43% (inactive).

As to `COc1ccc(-c2ccc(OC(=O)NC3CCS(=O)(=O)C3)cc2)cc1` (centres undefined), the AC50 is 12.6 µM (active). On to `CC(OC(=O)[C@@H](NC(=O)OCc1ccccc1)C(C)C)C(=O)Nc1ccc(N2CCOCC2)cc1` (some centres undefined), for which the “activity change, negative = inhibition” value was -15.4% (inactive). For `CN1CCN(CC(=O)Nc2cc(N(C)C)nc3ccccc23)CC1`, the “activity change, negative = inhibition” value is 8.85% (inactive). In the case of `COc1ccc(C2=NS(=O)(=O)N(C)C(C(=O)NCc3ccc4c(c3)OCO4)=C2)cc1`, the “activity change, negative = inhibition” value was 0.057% (inactive). Turning to `COc1ccc(CC(=O)NNC(=S)NC(=O)c2cccnc2)cc1`, the “activity change, negative = inhibition” value was -11.6% (inactive). For the compound `CC(Sc1nccn1C)C(=O)c1c(N)n(C)c(=O)n(C)c1=O` (centres undefined), the “activity change, negative = inhibition” value was 13% (inactive). With `Cc1ccc2nc(-c3ccc4c(c3)OCCO4)cn2c1`, the AC50 is 12.4 µM (active). As for `CCOC(=O)N1CCN=C1SCc1ccc(Cl)c(Cl)c1`, the “activity change, negative = inhibition” value was -20.3% (inactive).

As for `O=C(Nc1ccc(N2CCOCC2)c(Cl)c1)c1ccc(Cl)cc1`, the concentration at half-maximal activity (AC50) was 12.3 µM (active). With `O=C(COc1ccc2ccc(=O)oc2c1)NCCN1CCOCC1`, the “activity change, negative = inhibition” value was -11.5% (inactive). Take `CN1C(=O)c2cc(NC(=O)c3cccc(F)c3)ccc2OC[C@H]2O[C@H](CC(=O)NCC3CCCCC3)CC[C@@H]21`: the AC50 result is “inactive”. Regarding `CCCC(=O)Nc1sc2c(c1C(=O)Nc1ccccn1)CCCC2`, the “activity change, negative = inhibition” value is 2.48% (inactive). As for `COc1ccc(/C=C/c2onc(C)c2S(=O)(=O)N2CCC(C(=O)N3CCC(C)CC3)CC2)cc1`, the “activity change, negative = inhibition” value is -5.37% (inactive).

For `CCCNC(=O)N1CC[C@@H]2[C@H]1c1cc(-c3ccccc3)ccc1N(C)[C@H]2CO`, the AC50 was 3.8 µM (active). Take `Cc1ccc(S(=O)(=O)Oc2ccccc2/C=C2\SC(=O)NC2=O)cc1`: the “activity change, negative = inhibition” value is -9.78% (inactive). On to `COCCNc1oc(/C=C/c2ccccc2)nc1C#N`, for which the “activity change, negative = inhibition” value was 1.04% (inactive). For `CCOc1ccc(C(CC(=O)O)NC(=O)C23CC4CC(CC(C4)C2)C3)cc1OC` (centres undefined), the “activity change, negative = inhibition” value is -6.53% (inactive). For the compound `Cc1cc(C(=O)CSc2nnnn2-c2ccccc2)c(C)n1-c1ccc2c(c1)OCO2`, the “activity change, negative = inhibition” value is -2.26% (inactive). Same read-out and setting: under `CCOC(=O)c1sc2nc(OCCN3CCOCC3)cc(C)c2c1N` stands -9.12% (inactive). Regarding `COc1ccc([N+](=O)[O-])cc1NC(=S)NC(C)=O`, the “activity change, negative = inhibition” value is -13.8% (inactive).

`COCC(=O)N1CC[C@@H]2[C@H]1c1cc(-c3ccc(F)cc3)ccc1N(C)[C@H]2CO`: the AC50 is 7.2 µM (active). On the same count and under the same terms, under `Cc1[nH]nc(-c2ccc(O)cc2O)c1Oc1ccccc1` stands 14.6 µM (active). For `Cc1ccc(/C=C(\C#N)C(=O)Nc2ccccn2)o1`, the “activity change, negative = inhibition” value was -11.4% (inactive). Consider `Cc1ccc(C(=O)COC(=O)c2cc(=O)[nH]c3ccccc23)cc1`, for which the “activity change, negative = inhibition” value was -6.45% (inactive). As to `COc1cc(/C=N/NC(=O)Cn2nnc3ccccc32)ccc1O`, the “activity change, negative = inhibition” value was 2.37% (inactive).

`CCCNC(=O)C[C@H]1CC[C@@H]2[C@H](COc3ccc(NC(=O)c4ccc(Cl)cc4)cc3C(=O)N2C)O1`: the AC50 was > 39 µM (inactive). On the same count and under the same terms, under `CCOC(=O)/C(=N/Nc1ccc(Br)cc1)N1CC(C)OC(C)C1` (centres undefined) stands 0.615 µM (active). For `CNC(=O)C[C@H]1CC[C@@H]2[C@@H](COc3ccc(NC(=O)c4cccc(OC)c4)cc3C(=O)N2C)O1`, the “activity change, negative = inhibition” value was -18.7% (inactive).

Turning to `S=C(c1cn(Cc2ccccc2)c2ccccc12)N1CCOCC1`, the “activity change, negative = inhibition” value is -10.2% (inactive). Still for that read-out and setting: under `Cc1ccc(C(=O)NC(=O)OCCn2c(C)cnc2[N+](=O)[O-])cc1` stands 0.194% (inactive). In the case of `Cc1nc2ccccc2nc1OCC(=O)Nc1ccc(F)cc1`, the “activity change, negative = inhibition” value was -2.47% (inactive). In the case of `O=C(NNC(=O)c1cccc2ccccc12)c1cccc(F)c1`, the “activity change, negative = inhibition” value is -8.12% (inactive). For `Cc1c(-n2c(O)c(C3=c4ccccc4=NC3=O)sc2=S)c(=O)n(-c2ccccc2)n1C`, the “activity change, negative = inhibition” value is 6.56% (inactive).

`COC(=O)[C@@]12CCCCN1[C@H](c1ccc(-c3ccccc3)c(OC)c1)[C@H]1C(=O)N(C)C(=O)[C@H]12`: the “activity change, negative = inhibition” value is -5.66% (inactive).
